Data taken from ChEMBL document CHEMBL3988442, “University of Dundee, Small-Polar-MMV Screening Library” (2021).
About 13,000 (27%) of roughly 48,000 compounds showed an effect of 50% or more. The list shows a part of the results.

These compounds were tested on Wolbachia pipientis (assay: Anti-Wolbachia Cell-Based Screen). Details: 5 µM.
Format: functional
Parameters: scale not given: in the data most compounds retested in dose-response had high values
For CN(CCc1ccccc1)Cc1cc(C(=O)N2CCCC2(C)C)no1, the “Percent Effect” value was -2.856%.
For COc1cccc(C2C3=C(COC3=O)Nc3[nH]nc(C)c32)c1OC (configuration not stated), the “Percent Effect” value was 3.331%.
With CC(C)c1noc(-c2ccc(NCc3noc(C(C)C)n3)nc2)n1 the “Percent Effect” value was -9.684%.
With C[C@@H]1CN(C(=O)CCc2cnn(C)c2)C[C@@]1(O)C1CCC1 the “Percent Effect” value was -2.131%.
Cc1cc(C)n(CC2CCCN2C(=O)c2cnn(C)c2C2CC2)n1 (configuration not stated) was tested, and the “Percent Effect” value was -2.201%.
With COc1ccc(F)cc1C[S+]([O-])CC(=O)NCC(C)C (configuration not stated) the “Percent Effect” value was -12.33%.
With Cc1cc(C)c(OCC(=O)NS(=O)(=O)c2cccnc2)c(C)c1 the “Percent Effect” value was -6.374%.
For CCC(CC)NC(=O)Cn1nc(C)nc1-c1ccccc1, the “Percent Effect” value was 0.4964%.
O=C(c1cc(Cl)ccc1OC1CCN(C2CCCC2)CC1)N1CC(O)C1 was tested, and the “Percent Effect” value was 4.812%.
In the case of CCN(CC(F)(F)F)C(=O)C1CCCN(Cc2cscn2)C1 (configuration not stated), the “Percent Effect” value is reported as 6.1%.
In the case of CCC(=O)NCCCn1c(-c2cccnc2C)cc2cccnc21.Cl, the “Percent Effect” value is reported as 116.3%.
With O=C(NCCCO)Nc1cccc(C[S+]([O-])c2ccccc2)c1 (configuration not stated) the “Percent Effect” value was 2.569%.
For COc1ccc(C(=O)N2CCC(Nc3cccnn3)CC2)cn1, the “Percent Effect” value was 104%.
For COc1cccc(SCC(=O)N2CCC(N3CCCC3=O)CC2)c1, the “Percent Effect” value was -9.437%.
For CCc1c(C)nc2cc(C3CCN(Cc4ccccc4F)C3)nn2c1O (configuration not stated), the “Percent Effect” value was -15.15%.
In the case of COc1ccc(-n2cnc(Cl)c2CO)cc1, the “Percent Effect” value is reported as 99.78%.
In the case of O=C(O)C(F)(F)F.O=C(O)C(F)(F)F.c1csc(CN2CCCn3cnc(CN4CCCC4)c3C2)c1, the “Percent Effect” value is reported as -7.451%.
With c1cnn(Cc2nnc3n2CCCN(c2nccs2)C3)c1 the “Percent Effect” value was -8.945%.
With CCN(CC)C(=O)CCNc1cncc(-n2nc(C)cc2C)n1 the “Percent Effect” value was -4.875%.
COc1ccnc(C(=O)N2CCCC(c3noc(C)n3)C2)c1 (configuration not stated) was tested, and the “Percent Effect” value was -1.667%.
NC(=O)NC(=O)CCN(Cc1ccccc1)CC1CCOCC1 was tested, and the “Percent Effect” value was -17.87%.
In the case of CCC[C@@H]1CN(C(=O)c2cnc3ccccc3c2)C[C@H]1NS(C)(=O)=O, the “Percent Effect” value is reported as -44.49%.
For CC(C(=O)N1CCOCC1)n1cncn1 (configuration not stated), the “Percent Effect” value was 74.2%.
In the case of Brc1cccc(C2(CNCc3cc[nH]c3)CCOCC2)c1, the “Percent Effect” value is reported as -10.11%.
In the case of CC(C)(C)c1cnc(CN2CCCS(=O)(=O)CC2)o1, the “Percent Effect” value is reported as -0.7322%.
For CSCCc1c(-c2ccccc2)ncn1[C@H]1C[C@@H](C(=O)O)N(C)C1, the “Percent Effect” value was 9.47%.
In the case of O=C1NCCN1CCNCC1(O)CCCN(CCC2CCCCC2)C1=O (configuration not stated), the “Percent Effect” value is reported as -3.271%.
For C[S+]([O-])c1ccc(NC(=O)Cc2cccnc2)cc1F (configuration not stated), the “Percent Effect” value was 6.367%.
With O=C(NC1CCCN(CCCc2ccccc2)C1)c1ccncc1 (configuration not stated) the “Percent Effect” value was 84.08%.
CN(Cc1cnn(C)c1)C(=O)CN1CCCC(Cn2cncn2)C1 (configuration not stated) was tested, and the “Percent Effect” value was 99.58%.
For O=C(O)CCc1cc2n(n1)CCCN(C(=O)c1cc3ccccc3s1)C2, the “Percent Effect” value was 6.416%.
Cc1ccc(CN2Cc3nnn(C)c3C(COCC3CC3)C2)s1.O=C(O)C(F)(F)F (configuration not stated) was tested, and the “Percent Effect” value was 100.2%.
COCCCN(CCOC)C(=O)Nc1ccc(Br)cc1 was tested, and the “Percent Effect” value was 130.2%.
CCC(CC)(CNC(C)=O)NC(C)c1ccccc1 (configuration not stated) was tested, and the “Percent Effect” value was 1.082%.
With CCc1ccc(C(=O)N2CCC(c3nncn3CC)CC2)o1 the “Percent Effect” value was 130.6%.
Cc1cc(NC(=O)CN(c2ccccc2)C(C)C)on1 was tested, and the “Percent Effect” value was -6.846%.
With CC(C)c1nc(O)c2nnn(C[C@H]3CCCN(Cc4ccsc4)C3)c2n1 the “Percent Effect” value was 131.3%.
For CCN1CCO[C@@H]2CN(C(=O)c3ccc4[nH]ccc4c3)CC[C@@H]2C1.O=C(O)C(F)(F)F, the “Percent Effect” value was -16%.
In the case of Cc1noc(C2CCC3(CCN(C(=O)c4ccn(C)n4)CC3)O2)n1 (configuration not stated), the “Percent Effect” value is reported as 89.59%.
For Cc1cc(N2CCN(c3nc4ccccc4cc3CO)CC2)nc(C)n1, the “Percent Effect” value was 9.089%.
In the case of Cc1nc(C)n(CC2CCCN(Cc3ncc(C(C)(C)C)o3)C2)n1 (configuration not stated), the “Percent Effect” value is reported as 87.18%.
In the case of Cc1ccc(OCc2nc(CNCC3CN(C)CCO3)cs2)cc1 (configuration not stated), the “Percent Effect” value is reported as 109.6%.
Cn1cc(C2CC(=O)NC23CCN(Cc2cccc(F)c2)CC3)cn1.O=C(O)C(F)(F)F (configuration not stated) was tested, and the “Percent Effect” value was 101.2%.
With Cc1n[nH]c(C)c1CCC(=O)N[C@@H]1CCC[C@@H](Oc2ccccc2)[C@@H]1O the “Percent Effect” value was 124.4%.
With Cc1nn(-c2ccc(F)cc2)c2[nH]nc(N)c12 the “Percent Effect” value was 1.976%.
In the case of CCc1nc(N)sc1C(=O)N1CCCC(CCc2ccccc2C)C1 (configuration not stated), the “Percent Effect” value is reported as 1.755%.
With Cc1nc(CCN)cc(N(C)Cc2nc3ccc(F)cc3[nH]2)n1 the “Percent Effect” value was -5.934%.
NC(=O)C1CCN(C(=O)Cc2ccc(Cl)c(Cl)c2)CC1 was tested, and the “Percent Effect” value was -1.39%.
For CNCc1cn(C2CCN(CCC(C)c3ccccc3)CC2)nn1 (configuration not stated), the “Percent Effect” value was 95.9%.
In the case of Cc1cc(C)nc(C2CCCN2C(=O)c2coc(C)n2)n1 (configuration not stated), the “Percent Effect” value is reported as 95.19%.
CCc1noc(C(C)N2CCN(CCN3CCCC3=O)CC2)n1 (configuration not stated) was tested, and the “Percent Effect” value was 113.9%.
With CC(NC(=O)Nc1cccnc1N1CCOCC1)c1ccncc1 (configuration not stated) the “Percent Effect” value was -4.832%.
In the case of N#CC1(NC(=O)COc2cc(Cl)cc(Cl)c2)CCSC1 (configuration not stated), the “Percent Effect” value is reported as -14.75%.
In the case of COc1cccc(COCC(=O)N2CCCC(n3ccnc3)C2)c1 (configuration not stated), the “Percent Effect” value is reported as -0.4033%.
COc1cccc(-c2cccc(-c3ccn(CC4COCCO4)n3)c2)n1 (configuration not stated) was tested, and the “Percent Effect” value was -14.19%.
With O=S(=O)(Cc1ccc(F)c(Cl)c1)NC(CO)c1ccco1 (configuration not stated) the “Percent Effect” value was -13.92%.
For O=C(O)c1ccccc1-c1ccc(CN2CC(O)C2)cc1, the “Percent Effect” value was 128.6%.
In the case of c1ccc(CN2CCOC3(CCCN(c4nccs4)C3)C2)cc1 (configuration not stated), the “Percent Effect” value is reported as -0.1767%.
With N#CC1COCCN1C(=O)c1ccc2[nH]cnc2c1 (configuration not stated) the “Percent Effect” value was 108.9%.
For O=C(c1ccco1)N1CCC(n2nc(-c3cccs3)ccc2=O)CC1, the “Percent Effect” value was 64.54%.
In the case of CC(C)C(=O)N1CCC2(CCN2CC2CC2)C1.O=C(O)C(F)(F)F (configuration not stated), the “Percent Effect” value is reported as -2.181%.
Cc1nnc(C(C)NCC2(c3c(F)cccc3F)CCCC2)o1 (configuration not stated) was tested, and the “Percent Effect” value was 5.955%.
With CCC[C@H]1CN(S(=O)(=O)c2ccc(Cl)cc2)C[C@@H]1NC(C)=O the “Percent Effect” value was 12.77%.
With O=C(NCc1cccnc1)C1=NOC2(CCN(C(=O)N3CCCC3)C2)C1.O=C(O)C(F)(F)F (configuration not stated) the “Percent Effect” value was -7.099%.
With Cc1nc(CN2CCN(c3cncc(Cl)n3)CC2)no1 the “Percent Effect” value was 85.67%.
CCc1nc(NC2CCCN(C(=O)c3cccs3)C2)c2cnn(C)c2n1 (configuration not stated) was tested, and the “Percent Effect” value was 96.59%.
Cc1ccc(CN(C)C)cc1NC(=O)C1CC1 was tested, and the “Percent Effect” value was -4.043%.
In the case of COc1c(CNC2CCOc3c(F)cccc32)c(C)nn1C (configuration not stated), the “Percent Effect” value is reported as -5.109%.
With CCNC(=O)NC(=O)CN(CC(C)O)c1ccccc1 (configuration not stated) the “Percent Effect” value was -6.081%.
In the case of COc1ncc(NC(=O)c2ccco2)c(OC)n1, the “Percent Effect” value is reported as 4.719%.
In the case of O=C(O)C(F)(F)F.O=C(c1cnccn1)N1CCN2C[C@H](Oc3cccc(F)c3)C[C@H]2C1, the “Percent Effect” value is reported as 8.036%.
Cn1c(CN2CCC(O)CC2)nnc1C1CCCN(C(=O)C2CNC2)C1 (configuration not stated) was tested, and the “Percent Effect” value was 15.55%.
For CN1CCN(C(=O)c2cccs2)Cc2ccccc21, the “Percent Effect” value was -12.17%.
For CC(CC(=O)Nc1ccc(C(=O)N(C)C)c(Cl)c1)n1cccc1 (configuration not stated), the “Percent Effect” value was -5.842%.
In the case of NC(=O)c1csc(N2CCCC(c3nc4ccccc4[nH]3)C2)n1 (configuration not stated), the “Percent Effect” value is reported as 1.485%.
With O=C(Cc1ccc2c(c1)OCCO2)NC1CCN(CC(F)F)CC1 the “Percent Effect” value was 2.104%.
In the case of c1cc(-c2noc(C3CCC3)n2)cc(N2CCCCC2)n1, the “Percent Effect” value is reported as -13.71%.
In the case of CCN(C)C[C@@H]1CN(S(=O)(=O)c2ccc(OC)cc2)C[C@@H]1CO, the “Percent Effect” value is reported as 9.662%.
In the case of CN(Cc1nccn1C)c1nccc(N2CCCC(O)C2)n1 (configuration not stated), the “Percent Effect” value is reported as 5.071%.
For Cc1cnn(CC2CCCCN2Cc2nnc(C3CC3)n2C)c1 (configuration not stated), the “Percent Effect” value was 0.7799%.
In the case of CN(CCc1ccncc1)C(=O)C1CSCN1C(=O)C1CCCC1 (configuration not stated), the “Percent Effect” value is reported as -15.81%.
COc1ccc(N(CCC(N)=O)C(=O)CSc2ccc(Cl)cc2)cc1 was tested, and the “Percent Effect” value was -20.11%.
For O=C(O)C(F)(F)F.O=C(c1ccncc1)N1CCOC2(CCCN(c3nncs3)C2)C1 (configuration not stated), the “Percent Effect” value was 123%.
In the case of Cn1nc(CN2CCC(c3ccncc3)CC2)c2c(Cl)cccc21, the “Percent Effect” value is reported as -3.245%.
With CC(C)(CNC(=O)Nc1nccs1)N1CCOCC1 the “Percent Effect” value was -4.16%.
With CCn1cc(CN2CCCN(C(=O)CCc3nccs3)CC2)cn1 the “Percent Effect” value was 73.27%.
For CCN(C)c1ncnc2c1CCN(C(=O)c1cccn1C)CC2, the “Percent Effect” value was -8.14%.
In the case of COc1cc(F)ccc1N(C)Cc1cccnc1, the “Percent Effect” value is reported as -2.533%.
For CCN(C)c1ncnc2c1CCN(C(=O)N1CCOCC1)CC2, the “Percent Effect” value was -3.195%.
With Cc1cnc(C)c(N2CCC(Cc3ccccc3Cl)(C(=O)O)CC2)n1 the “Percent Effect” value was 2.277%.
CC(=O)N(C)C(c1cccnc1)c1ccc(F)c(F)c1 (configuration not stated) was tested, and the “Percent Effect” value was 0.3352%.
For CN(Cc1cc[nH]n1)C(=O)c1cccc(CCC(C)(C)O)c1, the “Percent Effect” value was -7.029%.
COc1nc2c(cc1C(=O)NCCc1nc3c(s1)CCC3)CCC2 was tested, and the “Percent Effect” value was -9.23%.
In the case of O=C(O)C(F)(F)F.O=C(c1n[nH]c2c1CCN(Cc1nccs1)C2)N1CCCC1, the “Percent Effect” value is reported as 1.297%.
Cc1cnc(C(C)(C)NC(=O)NCc2cccnc2OC(C)C)s1 was tested, and the “Percent Effect” value was -10.8%.
CCOc1ccc(Cl)c(C(=O)N2CCN(c3cnccn3)CC2)n1 was tested, and the “Percent Effect” value was 0.9998%.
CCCc1ccc(CN2CCN(c3ncccn3)[C@@H]3CS(=O)(=O)C[C@@H]32)o1 was tested, and the “Percent Effect” value was -1.361%.
In the case of O=C(O)C(F)(F)F.O=C(O)C(F)(F)F.c1cn2c(n1)CN(CC1CC1)CC(CN1CCOCC1)C2 (configuration not stated), the “Percent Effect” value is reported as 13.29%.
For C[C@@H]1CN(C(=O)CCc2nncn2C)C[C@@]1(O)C1CCC1, the “Percent Effect” value was -1.808%.
With Cc1ccc(OCc2nnc(SCC3CCCN(C)C3)o2)cc1 (configuration not stated) the “Percent Effect” value was 8.956%.
In the case of CC(C)[C@H]1CN(Cc2c[nH]cn2)C[C@@H]1NC(=O)CC1CCC1, the “Percent Effect” value is reported as -5.041%.
In the case of CCCc1cc(C(=O)N(C)Cc2cccc3ncccc23)n(C)n1, the “Percent Effect” value is reported as 20.91%.
